Inconclusive results are not listed. The source made the active and inactive calls. Unless noted, calls come from the whole dose curve; as a rule, active = well fitted curve in the direction sought with a large enough effect; inconclusive = small, poorly fitted or top-dose-only effect, or another doubt; inactive = no such curve, though single readings can be large; an effect the other way counts as inactive or inconclusive.

For test [1], the target named is Transient receptor potential cation channel subfamily V member 1 (Homo sapiens) (UniProt Q8NER1). In words: HTS Assay for Compounds that Act as Enhancers of the Vanilloid Receptor 1 (AID 488979). Note: 0% is about no effect. Summed up:
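Calcium influx kinetics via Fluo-8 (480/520 nm) in TRPV1-expressing cells, 2000/well cultured overnight at 35.5C. Compound-alone read 3 min (agonist phase), followed by EC20 capsaicin challenge for 2 min (enhancer phase).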

For test [2], the target named is Thyrotropin receptor (Homo sapiens) (UniProt P16473). Briefly: qHTS Assay for Antagonists of the Thyroid Stimulating Hormone Receptor (AID 488980). Note: series mostly up to about 58 µM; 0% is about no effect. Summed up: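 Cells expressing human TSHR (HEK293) are dispensed in HBSS/HEPES containing 70 uM RO 20-1724, compound is added, then TSH at EC80 (4 nM final). Antibody in lysis buffer follows, 30 minutes at room temperature before HTRF detection.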
Chain of Thyrotropin receptor (Homo sapiens) (P16473 whole entry, looked up): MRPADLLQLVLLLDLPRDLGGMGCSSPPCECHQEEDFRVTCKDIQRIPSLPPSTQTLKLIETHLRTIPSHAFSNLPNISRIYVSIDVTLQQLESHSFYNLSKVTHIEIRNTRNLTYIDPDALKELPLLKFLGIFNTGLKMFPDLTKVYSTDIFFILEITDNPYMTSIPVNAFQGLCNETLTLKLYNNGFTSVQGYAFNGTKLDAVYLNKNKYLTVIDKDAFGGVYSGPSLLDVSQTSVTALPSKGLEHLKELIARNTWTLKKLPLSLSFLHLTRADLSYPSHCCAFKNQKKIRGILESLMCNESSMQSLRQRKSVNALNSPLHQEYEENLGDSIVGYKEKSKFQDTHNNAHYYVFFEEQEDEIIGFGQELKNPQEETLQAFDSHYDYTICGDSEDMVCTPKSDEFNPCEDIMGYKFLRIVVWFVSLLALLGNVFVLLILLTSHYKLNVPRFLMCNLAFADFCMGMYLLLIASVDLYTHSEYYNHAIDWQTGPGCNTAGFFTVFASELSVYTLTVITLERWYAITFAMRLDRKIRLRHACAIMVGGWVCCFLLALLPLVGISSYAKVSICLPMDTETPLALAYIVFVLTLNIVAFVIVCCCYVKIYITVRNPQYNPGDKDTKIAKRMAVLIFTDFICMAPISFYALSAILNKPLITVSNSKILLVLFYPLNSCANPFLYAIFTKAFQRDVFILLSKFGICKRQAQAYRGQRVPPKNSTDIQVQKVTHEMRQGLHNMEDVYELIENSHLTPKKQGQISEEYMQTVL

For test [3], the target named is D(1A) dopamine receptor (Homo sapiens) (UniProt P21728). Briefly: HTS Assay for Allosteric Agonists of the Human D1 Dopamine Receptor: Primary Screen for Agonists (AID 488981). For activation: 0% is about no effect. Note: potency is the fitted concentration of half-maximal effect. In a few lines:
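Calcium flux in an inducible, force-coupled HEK293 Trex D1 line (overnight at 30 C): agonist mode is the 180 s kinetic read after compound; potentiator mode is the following 180 s read after dopamine at EC20.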

For test [4] the target is unchanged. In words: HTS Assay for Allosteric Agonists of the Human D1 Dopamine Receptor: Primary Screen for Antagonists (AID 488983).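 Note: calcium flux response to an EC80 dopamine challenge measured with no-wash dye; nearly all actives have a fitted effect of over 65% in size.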 Note: potency is the fitted concentration of half-maximal effect. Summed up: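 Tetracycline-induced HEK293 T-REx D1 line, force-coupled to calcium flux, read with no-wash calcium dye. Compound added after 10 s baseline, read 180 s for agonism, then EC80 dopamine added and read a further 180 s.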
Test [5] has as its target ATP-dependent 6-phosphofructokinase (Trypanosoma brucei brucei) (UniProt O15648). Briefly: qHTS Assay to Find Inhibitors of T. brucei phosphofructokinase: hit validation (AID 492961).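 Note: luminescence reports ADP formed as PFK phosphorylates fructose-6-phosphate with ATP; series mostly up to about 51 µM; % is set by controls: 0 for no effect and ±100 for the full control effect.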 Summed up: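 Measures ADP output of PFK (1.25 nM) at 0.1 mM ATP, 0.5 mM F6P, pH 8.0 TEA buffer with 5 mM MgCl2. No-enzyme wells define full inhibition; uninhibited enzyme wells define zero.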

A short description of test [6]: Validation screen for small molecules that induce genotoxicity in human embryonic kidney (HEK293T) cells expressing luciferase-tagged ELG1 (AID 493106). Note: 0% is about no effect. Summed up: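 HEK293T cells expressing luciferase-tagged ELG1, 2,000 cells/well, exposed to compound 16 hr at 37 °C, 5% CO2. Luciferase read after ONE-Glo, 30 min at room temperature; increased signal indicates genetic stress.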

The target of test [7] is ATPase family AAA domain-containing protein 5 (Homo sapiens) (UniProt Q96QE3). Briefly: Validation screen for small molecules that inhibit ELG1-dependent DNA repair in human embryonic kidney (HEK293T) cells expressing luciferase-tagged ELG1 (AID 493107). Note: nearly all actives have a fitted effect of over 70% in size. Note: potency is the fitted concentration of half-maximal effect. In a few lines:
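HEK293T cells expressing luciferase-tagged ELG1, 2,000 per well, treated with 5-fluorouridine plus compound for 16 h at 37 C. ONE-Glo luminescence after 30 min at room temperature reports ELG1 reporter level.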

In test [8] the target is Thyrotropin-releasing hormone receptor (Homo sapiens) (UniProt P34981). Briefly: qHTS for Small Molecule Agonists and Allosteric Enhancers of Human TRH Receptor: Validation Screen for Agonists (AID 493127;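 active = calcium activation more than 3 SD above the typical response in the agonist read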; note: 0% is about no effect). The settings on record: TRH receptor agonist cell assay; at 2 µM; stronger effect = higher value. Summed up:
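TRHR cells loaded with fluo-8 calcium dye; FDSS kinetic fluorescence (Ex 480/Em 530) read at 1 s/cycle after 23 nL compound addition. Agonist-mode calcium response recorded before the 10 nM TRH (EC20) addition.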

Test [9] in a line: Nrf2 qHTS screen for inhibitors: Validation (AID 493153; active = well fitted inhibition curve with a large enough effect in the main read-out, with a control signal flat, not every such curve was filed as active). The following applies: viability change: measured here: cytotoxicity max response. In a few lines: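 A549 cells carrying ARE-firefly luciferase reporter, 5000 cells/well in 5% FBS OPTI-MEM, treated with compound over a concentration series for 18-24 h at 37 C. Luciferase luminescence gave Nrf2 activity; CellTiter-Fluor fluorescence gave viability.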

Test [10] in a line: qHTS for Inhibitors of Cell Surface uPA Generation: Validation Assay (AID 493164). Note: 0% is about no effect. Summed up: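 RAW 264.7 cells (4000/well) were plated overnight, then exposed for 18 h at 37 C, 5% CO2 to compounds in a 7-point 1:5 titration (2.45 nM–38.3 uM final). Intracellular ATP was read by ATP-Lite luminescence.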
Test [11] deals with Galactokinase (Homo sapiens) (UniProt P51570). In words: qHTS Validation Assay for Inhibitors of Human Galactokinase (GALK) (AID 493189). Note: 0% is about no effect. In a few lines: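 Compounds were pin-transferred into ATP buffer, then GALK-galactose mix was added (final 5 nM enzyme, 100 uM galactose, 35 uM ATP). After 1 h at room temperature, remaining ATP was measured luminescently.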
Chain of Galactokinase (Homo sapiens) (P51570 whole entry, looked up): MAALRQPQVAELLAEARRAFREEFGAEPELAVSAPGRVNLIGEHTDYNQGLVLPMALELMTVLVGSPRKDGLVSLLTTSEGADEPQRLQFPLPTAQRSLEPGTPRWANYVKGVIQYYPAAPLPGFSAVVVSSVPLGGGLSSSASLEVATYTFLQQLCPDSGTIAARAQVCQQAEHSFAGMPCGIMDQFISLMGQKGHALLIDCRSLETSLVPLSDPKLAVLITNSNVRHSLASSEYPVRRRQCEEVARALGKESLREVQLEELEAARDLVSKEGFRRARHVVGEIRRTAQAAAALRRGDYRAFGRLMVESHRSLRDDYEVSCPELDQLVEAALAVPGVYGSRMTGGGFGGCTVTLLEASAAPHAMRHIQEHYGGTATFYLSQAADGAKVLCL
Test [12] is described as follows: Validation screen for small molecules that induce DNA re-replication in SW480 colon adenocarcinoma cells (AID 504364). Note: 0% is about no effect. In a few lines:
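SW480 cells (250/well) exposed 48 h at 37 C, 5% CO2, then Hoechst-stained 40 min. Nuclear DNA content imaged by fluorescence scanning (405 nm excitation, 500-530 nm emission); re-replication scored as increased nuclei with elevated intensity.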

Test [13] has as its target Peptidyl-prolyl cis-trans isomerase NIMA-interacting 1 (Homo sapiens) (UniProt Q13526). In words: qHTS Validation Assay to Find Inhibitors of Pin1 (AID 504536; active = well fitted inhibition curve with a large enough effect in the polarisation, with a control signal flat, not every such curve was filed as active; the % refers to the polarisation;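 note: 0% = full Pin1 enzyme wells and -100% = no-enzyme wells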). In a few lines: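 Fluorescence polarization competition: compounds (titration) displace HiFluor-488-labeled Pin1-1b peptide from Pin1 (0.3 uM final) in pH 7.5 HEPES buffer with DTT, 10 min at room temperature; %Activity normalized to no-enzyme wells, curves fitted.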

The target in test [14] is Phosphoglycerate kinase, glycosomal (Trypanosoma brucei brucei) (UniProt P07378). Briefly: qHTS Validation Assay to Find Inhibitors of Phosphoglycerate Kinase (AID 504547).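 Note: control wells lack PGK and mark full inhibition.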 Summed up:
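Inhibition of the enzyme is judged by a Kinase-Glo Plus luminescent signal following a one-hour incubation at room temperature. Because 1,3-BPG is unstable, it is made in situ by GAPDH at 100nM final; no-PGK wells define the baseline.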

The target of test [15] is phosphoglycerate mutase (Leishmania major) (UniProt Q4Q090). In words: qHTS Validation Assay to Find Inhibitors of Phosphoglycerate Mutase (AID 504548).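 Note: end-point luminescence from Kinase-GloPlus after the PGAM reaction; series mostly up to about 58 µM; % is set by controls: 0 for no effect and ±100 for the full control effect.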 In a few lines:
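L. major PGAM (1.25nM final) was added to substrate buffer and pinned compound, incubated 45 minutes at room temperature, then Kinase-GloPlus added; luminescence read after 10 minutes. Buffer: 100 mM TEA pH 7.6, 5 mM MgCl2, 0.01% Tween-20.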

A short description of test [16]: Inducers of the Endoplasmic Reticulum Stress Response (ERSR) in human glioma: Validation (AID 504836). Note: 0% is about no effect. Summed up:
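ERSR induction read as luciferase luminescence (Bright-Glo, 10 min at room temperature) in stably transfected human U87-MG glioma cells exposed to compounds for 16 h, using GRP78 as sensor.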

Test [17] concerns the target Ubiquitin carboxyl-terminal hydrolase 1 (Homo sapiens) (UniProt O94782). Briefly: Inhibitors of USP1/UAF1: Pilot qHTS (AID 504865).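 Note: rhodamine fluorescence freed from ubiquitin-rhodamine substrate followed over time; top concentration of the series differs between compounds; % is set by controls: 0 for no effect and ±100 for the full control effect; nearly all actives have a fitted effect of over 35% in size.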 In a few lines:
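Kinetic fluorescence assay: 1nM USP1/UAF1, 15 min compound preincubation, then 150nM Ub-Rho; 480/540 nm.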

Test [18] can be described thus: qHTS for Inhibitors of ATXN expression: Validation of Cytotoxic Assay (AID 588349). Note: % is set by controls: 0 for no effect and ±100 for the full control effect. In a few lines: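 HEK293 cells treated with titrated compound for 72 hr at 37 degrees C; viability read as intracellular ATP by CellTiter Glo luminescence.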

Chain of Transient receptor potential cation channel subfamily V member 1 (Homo sapiens) (Q8NER1 whole entry, looked up): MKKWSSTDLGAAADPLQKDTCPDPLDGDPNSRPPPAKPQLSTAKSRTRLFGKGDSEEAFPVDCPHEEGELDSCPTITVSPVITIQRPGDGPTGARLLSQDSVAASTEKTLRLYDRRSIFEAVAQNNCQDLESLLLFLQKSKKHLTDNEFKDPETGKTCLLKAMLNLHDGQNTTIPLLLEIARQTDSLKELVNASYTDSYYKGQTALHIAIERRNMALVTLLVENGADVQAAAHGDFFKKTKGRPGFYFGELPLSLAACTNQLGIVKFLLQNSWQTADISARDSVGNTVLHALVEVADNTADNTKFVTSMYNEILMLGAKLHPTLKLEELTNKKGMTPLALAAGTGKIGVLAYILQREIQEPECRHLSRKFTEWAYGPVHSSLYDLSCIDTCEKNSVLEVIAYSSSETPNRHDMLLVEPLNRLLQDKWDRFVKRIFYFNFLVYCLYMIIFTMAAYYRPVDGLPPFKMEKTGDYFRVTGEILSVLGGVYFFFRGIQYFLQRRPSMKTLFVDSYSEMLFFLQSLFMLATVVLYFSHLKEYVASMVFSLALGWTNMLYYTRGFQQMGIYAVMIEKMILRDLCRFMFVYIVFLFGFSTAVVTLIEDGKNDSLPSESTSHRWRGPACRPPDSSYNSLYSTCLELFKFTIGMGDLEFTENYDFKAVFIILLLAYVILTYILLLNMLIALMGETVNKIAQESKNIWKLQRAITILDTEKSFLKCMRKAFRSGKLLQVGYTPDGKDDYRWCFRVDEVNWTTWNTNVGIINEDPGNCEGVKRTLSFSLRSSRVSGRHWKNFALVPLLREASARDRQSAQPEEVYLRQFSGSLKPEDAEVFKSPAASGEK
Chain of Peptidyl-prolyl cis-trans isomerase NIMA-interacting 1 (Homo sapiens) (Q13526 whole entry, looked up): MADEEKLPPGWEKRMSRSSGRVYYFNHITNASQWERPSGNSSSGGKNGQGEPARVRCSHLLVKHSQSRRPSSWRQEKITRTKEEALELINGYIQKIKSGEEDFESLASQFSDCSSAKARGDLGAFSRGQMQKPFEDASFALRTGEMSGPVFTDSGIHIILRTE
Chain of phosphoglycerate mutase (Leishmania major) (Q4Q090 1-553): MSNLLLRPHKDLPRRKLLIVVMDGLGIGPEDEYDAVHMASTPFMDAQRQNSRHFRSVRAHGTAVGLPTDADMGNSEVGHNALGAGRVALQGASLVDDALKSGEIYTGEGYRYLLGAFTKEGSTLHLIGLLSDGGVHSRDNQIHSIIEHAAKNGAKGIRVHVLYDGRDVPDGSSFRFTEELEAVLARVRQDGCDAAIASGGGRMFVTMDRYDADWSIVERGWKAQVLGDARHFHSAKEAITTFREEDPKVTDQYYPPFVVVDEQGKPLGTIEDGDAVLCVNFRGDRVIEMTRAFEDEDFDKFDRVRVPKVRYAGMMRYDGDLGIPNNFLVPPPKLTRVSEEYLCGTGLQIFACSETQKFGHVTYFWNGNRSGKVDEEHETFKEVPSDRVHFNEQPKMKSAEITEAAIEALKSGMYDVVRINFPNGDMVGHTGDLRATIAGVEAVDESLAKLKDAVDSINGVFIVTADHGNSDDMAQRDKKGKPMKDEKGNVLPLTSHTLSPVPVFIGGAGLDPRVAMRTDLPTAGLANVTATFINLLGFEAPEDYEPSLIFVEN
Chain of Thyrotropin-releasing hormone receptor (Homo sapiens) (P34981 whole entry, looked up): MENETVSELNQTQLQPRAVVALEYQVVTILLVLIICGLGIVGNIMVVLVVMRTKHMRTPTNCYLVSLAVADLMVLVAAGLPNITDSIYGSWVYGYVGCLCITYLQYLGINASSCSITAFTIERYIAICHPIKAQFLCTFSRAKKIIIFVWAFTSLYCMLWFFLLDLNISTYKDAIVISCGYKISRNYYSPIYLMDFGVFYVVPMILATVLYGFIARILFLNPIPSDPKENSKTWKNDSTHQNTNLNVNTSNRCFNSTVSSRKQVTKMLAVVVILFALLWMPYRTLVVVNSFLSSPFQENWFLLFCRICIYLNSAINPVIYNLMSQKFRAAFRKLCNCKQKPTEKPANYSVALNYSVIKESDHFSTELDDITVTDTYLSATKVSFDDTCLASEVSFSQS
Chain of D(1A) dopamine receptor (Homo sapiens) (P21728 whole entry, looked up): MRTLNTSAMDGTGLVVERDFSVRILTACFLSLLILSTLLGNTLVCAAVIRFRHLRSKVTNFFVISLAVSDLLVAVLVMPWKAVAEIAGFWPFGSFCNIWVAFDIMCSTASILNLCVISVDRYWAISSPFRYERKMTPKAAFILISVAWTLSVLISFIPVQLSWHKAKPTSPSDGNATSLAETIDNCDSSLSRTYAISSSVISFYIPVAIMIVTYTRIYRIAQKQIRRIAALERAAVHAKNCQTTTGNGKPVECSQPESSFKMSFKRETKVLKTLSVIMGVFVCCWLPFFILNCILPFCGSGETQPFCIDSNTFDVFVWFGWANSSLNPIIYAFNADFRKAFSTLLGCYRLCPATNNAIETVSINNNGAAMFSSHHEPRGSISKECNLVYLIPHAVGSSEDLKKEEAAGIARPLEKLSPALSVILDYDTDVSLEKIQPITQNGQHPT
Chain of Ubiquitin carboxyl-terminal hydrolase 1 (Homo sapiens) (O94782 whole entry, looked up): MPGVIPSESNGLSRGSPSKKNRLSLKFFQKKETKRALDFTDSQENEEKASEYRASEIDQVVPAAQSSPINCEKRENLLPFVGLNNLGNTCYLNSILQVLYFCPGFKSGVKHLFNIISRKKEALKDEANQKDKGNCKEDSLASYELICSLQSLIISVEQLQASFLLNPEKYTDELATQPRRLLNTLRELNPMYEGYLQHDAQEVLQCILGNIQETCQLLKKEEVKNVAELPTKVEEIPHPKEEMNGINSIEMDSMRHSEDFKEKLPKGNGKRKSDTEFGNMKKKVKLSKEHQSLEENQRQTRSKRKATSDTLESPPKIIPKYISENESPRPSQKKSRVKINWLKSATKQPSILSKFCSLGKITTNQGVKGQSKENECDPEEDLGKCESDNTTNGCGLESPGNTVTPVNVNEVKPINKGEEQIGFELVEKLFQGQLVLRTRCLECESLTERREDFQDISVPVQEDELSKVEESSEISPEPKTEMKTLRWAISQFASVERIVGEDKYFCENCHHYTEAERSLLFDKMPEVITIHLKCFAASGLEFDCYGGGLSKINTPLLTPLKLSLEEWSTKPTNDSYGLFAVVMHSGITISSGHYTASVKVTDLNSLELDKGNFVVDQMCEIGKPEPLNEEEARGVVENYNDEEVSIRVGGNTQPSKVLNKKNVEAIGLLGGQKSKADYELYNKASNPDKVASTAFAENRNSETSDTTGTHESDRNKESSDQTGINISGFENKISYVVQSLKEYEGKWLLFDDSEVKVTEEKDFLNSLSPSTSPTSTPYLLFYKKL
Chain of Phosphoglycerate kinase, glycosomal (Trypanosoma brucei brucei) (P07378 whole entry, looked up): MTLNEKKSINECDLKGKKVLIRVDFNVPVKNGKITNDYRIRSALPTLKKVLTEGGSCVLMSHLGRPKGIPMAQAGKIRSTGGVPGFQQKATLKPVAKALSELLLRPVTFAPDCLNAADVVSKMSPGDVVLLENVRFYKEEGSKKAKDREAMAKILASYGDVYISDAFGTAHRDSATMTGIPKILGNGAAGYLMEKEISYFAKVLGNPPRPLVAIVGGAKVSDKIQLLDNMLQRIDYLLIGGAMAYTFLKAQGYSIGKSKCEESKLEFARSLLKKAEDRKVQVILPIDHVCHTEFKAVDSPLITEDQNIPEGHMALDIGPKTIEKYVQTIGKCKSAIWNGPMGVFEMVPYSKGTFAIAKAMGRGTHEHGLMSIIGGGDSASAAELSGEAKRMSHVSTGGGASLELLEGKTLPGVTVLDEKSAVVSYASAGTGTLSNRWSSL

In the case of `C=CCN1CC[C@]23CCCCC2[C@H]1Cc1ccc(O)cc13` (stereo not given in full), the outcome in test [1], in test [2], in test [6], in test [9], in [10] and in test [11] was inactive. Moreover, the result in test [12], in [13], in [14] and in test [15] was inactive. The Potency result in [3], in test [4], in test [5], in test [7], in test [16] and in test [17] was “inactive” throughout. Also, the activation in [8] was 2% (inactive). Besides, in test [9], the viability change was -5%.

As to `Cc1nccc2c1[nH]c1ccccc12`, the result in test [1], in test [2], in test [6], in test [9], in [10] and in test [11] was inactive. Moreover, the compound was classed as inactive in [12], in [13], in test [14], in test [15] and in test [18]. Further, the Potency result in [3], in test [4] and in test [17] was “inactive” in each case. In addition, the Potency in test [7] was 9.2 µM (active). Also, the activation in test [8] is 0.938% (inactive). Also, the viability change in [9] was found to be 6.29%.

Regarding `Cn1cnc(CCN)c1`, the outcome in test [1], in test [2], in test [6], in [9], in [10] and in test [11] was inactive. Moreover, the outcome in test [12], in test [13], in test [14], in test [15] and in test [18] was inactive. In addition, the Potency result in [3], in test [4], in test [7], in test [16] and in test [17] was “inactive” throughout. Further, the activation in [8] is 0.562% (inactive). Besides, the viability change in test [9] was -10.2%.

Take `CC(=O)NCCc1c[nH]c2ccccc12`: the result in [1], in test [2], in test [6], in test [9], in test [10] and in test [11] was inactive. The compound was classed as inactive in test [12], in test [13], in test [14], in test [15] and in test [18]. Further, the Potency result in [3], in test [4], in [7] and in test [17] was “inactive” in each case. In [8], the activation was 0.375% (inactive). Also, in test [9], the viability change was 1%.

For `Oc1ccc2c3c1O[C@H]1c4[nH]c5c(c4C[C@@]4(O)[C@@H](C2)N(CC2CC2)CC[C@]314)C[C@@]1(O)[C@H]2Cc3ccc(O)c4c3[C@@]1(CCN2CC1CC1)[C@H]5O4`, the outcome in test [1], in [2], in [6], in [9], in test [10] and in [11] was inactive. Also, the outcome in test [12], in [13], in test [14] and in test [15] was inactive. Besides, the Potency result in test [3], in test [4], in test [7] and in test [17] was “inactive” in each case. For the same compound, the activation in test [8] is 0.625% (inactive). For the same compound, the viability change in [9] worked out at 0%.

Take `NC1CCc2cc(O)c(O)cc2C1` (stereo not given): the result in [1], in test [2], in [6], in test [9], in [10] and in test [11] was inactive. Moreover, the outcome in [12], in [13], in test [14], in [15] and in test [18] was inactive. Moreover, the Potency was 158 nM (active) in test [3] and 89.1 nM (active) in test [4]. Besides, the Potency entry in test [7] and in test [17] was “inactive” in each case. In [8], the activation was 0.75% (inactive). Also, the viability change in test [9] worked out at 10.6%.

With `CNCCc1c[nH]c2ccc(O)cc12`, the result in [1], in [2], in [6], in test [9], in [10] and in [11] was inactive. In addition, the outcome in test [12], in [13], in test [14], in test [15] and in [18] was inactive. Also, the Potency result in test [3], in test [4], in test [7] and in test [17] was “inactive” each time. The activation in test [8] was 1.06% (inactive). Moreover, the viability change in [9] was determined as 1.11%.

Values taken from PubChem BioAssay (NCATS).
